# Bioassay records from PubChem.
# Sampled rows, rich in hits. Any-hit rate of the full collection: about 6.7%.
# Pf Dd2 inh – P. falciparum Dd2 growth inhibition; activity change, % at 10 µM; AID 1159554; 94,000 compounds, 2.3% hits; SYBR Green, 72 h; active compounds read low; in the data active means activity change below about -80%; inconclusive means no clear call, values can overlap the other calls
# T cruzi growth-1 – inhibitors of T. cruzi proliferation | T. cruzi beta-gal in NIH3T3, GalScreen luminescence, 90 h | inhibition, % at 8.34 µM | 77,000 compounds, 5.9% hits | AID 624255;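 active means mean inhibition above about 93%, with at least 55% of replicates each passing it, limit read from the data, passing the limit was not always enough; inconclusive means only one of those two conditions holds; inactive means neither condition holds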
# C diff HTS – blocks growth of Clostridium difficile; Clostridium difficile clinical isolate growth, OD600, 24 h; active compounds read low; growth activity, negative = inhibition, % at 16 µg/mL (by protocol); 86,000 compounds, 0.25% hits;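 active means mean growth activity at or below -80% and every replicate also at or below -80%; inconclusive means mean at or below -80% but some replicate above -80%; inactive means mean growth activity above -80%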;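 further: 0% = DMSO wells and -100% = levofloxacin 16 µg/mL wells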
# T cruzi growth-2 – blocks T. cruzi growth in NIH3T3 host cells; shares compounds with T cruzi growth-1; T. cruzi beta-gal in NIH3T3, GalScreen luminescence, 90 h; inhibition, % at 8.35 µM; 5,600 compounds, 72% hits;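 active means mean replicate inhibition above about 95% and at least 55% of replicates individually reaching it, limit read from the data; inconclusive means only one of the two criteria is met; inactive means neither criterion is met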
# T cruzi growth-3 – Trypanosoma cruzi proliferation inhibition; shares compounds with T cruzi growth-1; T. cruzi beta-gal in NIH3T3, GalScreen luminescence, 90 h; inhibition, % at 2.09 µM; 5,600 compounds, 21% hits; AID 651740;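 active means mean inhibition above about 95%, with at least 55% of replicates also reaching it, limit read from the data; inconclusive means meets just one of the two conditions; inactive means meets neither condition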;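 further: plate controls were neutral control median for no effect and positive control median for full effect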
# 3T3 cytotox – NIH/3T3 (mouse) viability loss | AID 651742 | NIH/3T3 viability, CellTiter-Glo ATP luminescence, 90 h | cytotoxicity (signal decrease), % at 8.35 µM | 5,600 compounds, 14% hits | shares compounds with T cruzi growth-1;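 active means mean signal decrease across replicates above about 35% based on untreated-well scatter, with enough replicates individually passing, limit read from the data; inconclusive means no rule stated though some were filed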;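 further: 0% = median of neutral control wells and 100% = median of positive control wells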
# 3T3 cytotox 2 – kills mouse NIH/3T3 fibroblasts; shares compounds with T cruzi growth-1; inhibition, % at 24.9 µM; NIH/3T3 viability, CellTiter-Glo ATP luminescence, 90 h; 5,600 compounds, 56% hits;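 active means mean loss of cell viability signal at or above a set limit, and enough replicates individually reaching it; inconclusive means meets only the mean limit or only the replicate share; inactive means meets neither condition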;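 further: 0% = median of neutral control wells and 100% = median of positive control wells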
# Active calls of the source: *; ? = inconclusive; . = not tested or not shown.
SMILES,Pf Dd2 inh,T cruzi growth-1,C diff HTS,T cruzi growth-2,T cruzi growth-3,3T3 cytotox,3T3 cytotox 2
C[C@@H]1CCCCO[C@@H](CN(C)C(=O)Nc2ccc(C(F)(F)F)cc2)[C@H](C)CN([C@@H](C)CO)C(=O)c2cc(NC(=O)NC3CCCCC3)ccc2O1,-35,?,0,101*,84,3,-6
COc1ccc(-c2ccc([C@H]3[C@@H](C#N)N(C(=O)c4cccc(F)c4)[C@H]3CO)cc2)cc1,-16,94,5,.,.,.,.
C[C@H](CO)N1C[C@H](C)[C@H](CN(C)C(=O)Nc2cccc3ccccc23)Oc2ccc(NC(=O)CCC(F)(F)F)cc2C1=O,8,3,-2,.,.,.,.
CC(C)CC#Cc1cnc2c(c1)C(=O)N([C@@H](C)CO)C[C@H](C)[C@@H](CN(C)Cc1ccc3c(c1)OCO3)O2,-29,82,-5,.,.,.,.
O=C(Nc1cccc(Cl)c1)N[C@@H]1CC[C@@H](CCNC(=O)C2CCCC2)O[C@@H]1CO,-11,.,-11,.,.,.,.
COc1cccc(-c2ccc([C@H]3[C@@H](CO)N4CCCCN(CC5CCOCC5)C[C@@H]34)cc2)c1,-3,68,5,.,.,.,.
O=C(C[C@@H]1CC[C@@H]2[C@H](COC[C@@H](O)CN2Cc2nccs2)O1)N1CCC(Cc2ccccc2)CC1,.,165*,11,84,32,18,18
C[C@@H]1CCCCO[C@@H](CN(C)Cc2ccc3c(c2)OCO3)[C@H](C)CN([C@@H](C)CO)C(=O)c2cc(NC(=O)Nc3ccc(F)cc3)ccc2O1,-66,110*,12,98*,60,31,92*
COc1ccc(NC(=O)Nc2ccc3c(c2)C(=O)N([C@@H](C)CO)C[C@@H](C)[C@H](CN(C)S(=O)(=O)c2cn(C)cn2)OCCCC[C@H](C)O3)cc1,17,-25,-3,.,.,.,.
CCS(=O)(=O)N1[C@H](CO)[C@@H](c2ccc(C#Cc3ccccc3F)cc2)[C@@H]1C#N,-63,?,-3,107*,109*,-1,5
C[C@@H]1CN([C@@H](C)CO)C(=O)c2cc(NS(=O)(=O)c3ccc(Cl)cc3)ccc2O[C@@H](C)CCCCO[C@@H]1CN(C)S(=O)(=O)c1ccccc1,-65,83,-4,.,.,.,.
O=C(C[C@@H]1CC[C@H]2[C@@H](COC[C@@H](O)CN2C(=O)Nc2ccc(Cl)cc2)O1)NCCc1ccncc1,-2,71,30,.,.,.,.
COc1ccc(-c2ccc([C@H]3[C@@H](CO)N4CCCCN(C(=O)c5ccc6c(c5)OCO6)C[C@@H]34)cc2)cc1,-44,118*,6,107*,93,46*,43*
C[C@H]1CN([C@@H](C)CO)C(=O)c2cc(-c3cccnc3)cnc2O[C@@H]1CN(C)C(=O)c1cccc(F)c1,-19,6,1,.,.,.,.
C[C@@H]1CN([C@H](C)CO)C(=O)c2cc(C#CC3CCCCC3)cnc2O[C@@H]1CN(C)S(=O)(=O)c1ccccc1,-44,?,-2,106*,76,12,91*
COc1ccc2c3c(n(C)c2c1)[C@@H](CO)N(CC1CCCCC1)CC31CN(C(C)=O)C1,9,.,9,.,.,.,.
CNC[C@@H]1Oc2ncc(C#CCC(C)C)cc2C(=O)N([C@H](C)CO)C[C@@H]1C,-37,.,14,.,.,.,.
C[C@H](CO)N1C[C@H](C)[C@H](CN(C)Cc2ccc(-c3ccccc3)cc2)Oc2ccc(NC(=O)Nc3ccc(C(F)(F)F)cc3)cc2C1=O,18,81*,51,98*,88,14,105*
COC(=O)C[C@H]1CC[C@@H]2[C@H](COc3ccc(NS(=O)(=O)c4cccc(F)c4)cc3C(=O)N2C)O1,-26,105*,0,-7,-15,-5,-16
Cc1noc(C)c1S(=O)(=O)N(C)C[C@@H]1Oc2ccc(NS(=O)(=O)c3cn(C)cn3)cc2C(=O)N([C@@H](C)CO)C[C@@H]1C,10,-179,-1,.,.,.,.
CCS(=O)(=O)N1CC2(CN(C(=O)CN3CCOCC3)[C@@H](CO)c3c2c2ccc(OC)cc2n3C)C1,18,.,-5,.,.,.,.
CCC(=O)N(C)C[C@@H]1Oc2cc(-c3ccccc3F)ccc2S(=O)(=O)N([C@@H](C)CO)C[C@@H]1C,21,8,3,.,.,.,.
COc1ccc(-c2ccc([C@@H]3[C@@H](CO)N4CCCCN(C(=O)c5ccc6c(c5)OCO6)C[C@H]34)cc2)cc1,-23,98*,4,79,33,21,98*
COCC(=O)Nc1ccc2c(c1)C(=O)N(C)C[C@H](OC)[C@H](C)CN(CC1CCCCC1)[C@H](C)CO2,-2,0,-2,.,.,.,.
CO[C@H]1CN(C)C(=O)c2ccc(NC(=O)C3CC3)cc2OC[C@H](C)N(Cc2cccc(F)c2)C[C@H]1C,-33,39,-1,.,.,.,.
SMILES,Pf Dd2 inh,T cruzi growth-1,C diff HTS,T cruzi growth-2,T cruzi growth-3,3T3 cytotox,3T3 cytotox 2
C[C@@H]1CN([C@H](C)CO)S(=O)(=O)c2ccc(C#Cc3cccnc3)cc2O[C@@H]1CN(C)C(=O)Nc1ccc2c(c1)OCO2,-63,?,-10,77,62,18,40*
O=C(C[C@@H]1C[C@@H]2c3cc(NC(=O)c4ccc5c(c4)OCO5)ccc3O[C@@H]2[C@H](CO)O1)NC1CCCCC1,24,40,.,.,.,.,.
C[C@H]1CN([C@@H](C)CO)C(=O)Cc2cc(NC(=O)CCCCCC(=O)Nc3ccccc3N)ccc2O[C@H]1CN(C)C(=O)Nc1ccc(C(F)(F)F)cc1,-51,45,-15,.,.,.,.
CN(C)c1ccc2c(c1)[C@H]1C[C@@H](CC(=O)NCc3ccc(Oc4ccccc4)cc3)O[C@H](CO)[C@H]1O2,-10,.,-9,.,.,.,.
C[C@@H]1CN([C@H](C)CO)S(=O)(=O)c2ccc(-c3ccncc3)cc2O[C@@H]1CN(C)Cc1cccnc1,27,73,1,.,.,.,.
C[C@@H]1CN([C@H](C)CO)C(=O)c2cccc(NS(=O)(=O)c3ccc(F)cc3)c2O[C@H]1CN(C)S(=O)(=O)c1ccccc1,6,11,-3,.,.,.,.
CO[C@H]1CN(C)C(=O)c2ccc(NC(=O)Nc3c(C)noc3C)cc2OC[C@H](C)NC[C@@H]1C,4,.,1,.,.,.,.
Cc1noc(C)c1S(=O)(=O)Nc1ccc2c(c1)C(=O)N([C@H](C)CO)C[C@H](C)[C@H](CN(C)Cc1ccc(Cl)c(Cl)c1)OCCCC[C@@H](C)O2,-28,82,0,.,.,.,.
COc1ccc(S(=O)(=O)N(C)C[C@@H]2Oc3c(NC(=O)CCCCCC(=O)Nc4ccccc4N)cccc3C(=O)N([C@H](C)CO)C[C@@H]2C)cc1,-85*,.,0,.,.,.,.
C[C@H](CO)N1C[C@H](C)[C@@H](CN(C)Cc2ccc(C(F)(F)F)cc2)Oc2ccc(NS(=O)(=O)c3ccc(F)cc3)cc2C1=O,-12,80,-5,.,.,.,.
